# Source: the supplement of paper PMC8728848
# The sample as a whole holds a higher share of the strongest signals than the screen did.
# How the values were obtained:
# Experiment in all cases: glycan array binding signal (z-score within array); higher = stronger binding
# Conditions in all cases: glycan notation: IUPAC condensed, linker removed
# Fuc(a1-2)Gal(b1-4)GlcNAc = molecular target: Fuc(a1-2)Gal(b1-4)GlcNAc
# Outline: (§1)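 Columns mapping to the same glycan were averaged after glycan names were converted to IUPAC-condensed notation. The data come from 3228 arrays in the Consortium for Functional Glycomics database, limited to those with an available protein sequence. Binding is reported as a within-array Z-score averaged across arrays of one protein sequence and across linkers.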
# [1] = molecular target: Fuc(a1-2)Gal(b1-4)GlcNAc(b1-2)Man(a1-3)[Fuc(a1-2)Gal(b1-4)GlcNAc(b1-2)Man(a1-6)]Man(b1-4)GlcNAc(b1-4)[Fuc(a1-6)]GlcNAc
# Outline: as §1
# [2] = molecular target: Fuc(a1-2)Gal6S(b1-3)GlcNAc
# Outline: as §1
# [3] = molecular target: Fuc(a1-2)Gal6S(b1-3)GlcNAc6S
# Outline: as §1
# Fuc(a1-2)[Gal(a1-3)]Gal = molecular target: Fuc(a1-2)[Gal(a1-3)]Gal
# Outline: as §1
# [4] = molecular target: Fuc(a1-2)[Gal(a1-3)]Gal(b1-3)GlcNAc
# Outline: as §1
# [5] = molecular target: Fuc(a1-2)[Gal(a1-3)]Gal(b1-3)GlcNAc(b1-2)Man(a1-3)[Fuc(a1-2)[Gal(a1-3)]Gal(b1-3)GlcNAc(b1-2)Man(a1-6)]Man(b1-4)GlcNAc(b1-4)[Fuc(a1-6)]GlcNAc
# Outline: as §1
# [6] = molecular target: Fuc(a1-2)[Gal(a1-3)]Gal(b1-4)GlcNAc(b1-6)GalNAc
# Outline: as §1
# [7] = molecular target: Fuc(a1-2)[GalNAc(a1-3)]Gal(b1-3)GlcNAc(b1-2)Man(a1-3)[Fuc(a1-2)[GalNAc(a1-3)]Gal(b1-3)GlcNAc(b1-2)Man(a1-6)]Man(b1-4)GlcNAc(b1-4)[Fuc(a1-6)]GlcNAc
# Outline: as §1
# [8] = molecular target: Fuc(a1-2)[GalNAc(a1-4)]Gal(b1-4)GlcNAc
# Outline: as §1
# [9] = molecular target: Fuc(a1-3)[Gal(b1-4)]GlcNAc
# Outline: as §1
# [10] = molecular target: Fuc(a1-3)[Gal(b1-4)]GlcNAc(b1-6)GalNAc
# Outline: as §1
# Gal(a1-3)Gal(b1-3)GlcNAc = molecular target: Gal(a1-3)Gal(b1-3)GlcNAc
# Outline: as §1
# [11] = molecular target: Gal(a1-3)Gal(b1-3)GlcNAc(b1-2)Man
# Outline: as §1
# [12] = molecular target: Gal(a1-3)Gal(b1-3)GlcNAc(b1-2)Man(a1-3)[Gal(a1-3)Gal(b1-3)GlcNAc(b1-2)Man(a1-6)]Man(b1-4)GlcNAc(b1-4)GlcNAc
# Outline: as §1
# [13] = molecular target: Gal(a1-3)Gal(b1-3)GlcNAc(b1-3)GalNAc
# Outline: as §1
# [14] = molecular target: Gal(a1-3)Gal(b1-4)GlcNAc(b1-2)Man(a1-3)[Gal(a1-3)Gal(b1-4)GlcNAc(b1-2)Man(a1-6)]Man(b1-4)GlcNAc(b1-4)GlcNAc
# Outline: as §1
# [15] = molecular target: Gal(a1-3)Gal(b1-4)[Fuc(a1-3)]GlcNAc
# Outline: as §1
# Gal(a1-3)GalNAc = molecular target: Gal(a1-3)GalNAc
# Outline: as §1
# [16] = molecular target: Gal(a1-3)[Gal(a1-4)]Gal(b1-4)GlcNAc
# Outline: as §1
# Gal(b1-3)GalNAc(b1-3)Gal = molecular target: Gal(b1-3)GalNAc(b1-3)Gal
# Outline: as §1
# [17] = molecular target: Gal(b1-3)GlcNAc(b1-2)Man(a1-3)[Gal(b1-3)GlcNAc(b1-2)Man(a1-6)]Man(b1-4)GlcNAc(b1-4)[Fuc(a1-6)]GlcNAc
# Outline: as §1
# [18] = molecular target: Gal(b1-3)GlcNAc(b1-3)Gal(b1-4)GlcNAc(b1-2)[Gal(b1-3)GlcNAc(b1-3)Gal(b1-4)GlcNAc(b1-6)]Man(a1-6)[Gal(b1-3)GlcNAc(b1-3)Gal(b1-4)GlcNAc(b1-2)Man(a1-3)]Man(b1-4)GlcNAc(b1-4)[Fuc(a1-6)]GlcNAc
# Outline: as §1
# Gal(b1-3)GlcNAc6S = molecular target: Gal(b1-3)GlcNAc6S
# Outline: as §1
# [19] = molecular target: Gal(b1-3)[Fuc(a1-4)]GlcNAc
# Outline: as §1
# [20] = molecular target: Gal(b1-3)[Fuc(a1-4)]GlcNAc(b1-6)GalNAc
# Outline: as §1
# Gal(b1-4)GlcNAc(b1-2)Man = molecular target: Gal(b1-4)GlcNAc(b1-2)Man
# Outline: as §1
# [21] = molecular target: Gal(b1-4)GlcNAc(b1-2)[Gal(b1-4)GlcNAc(b1-4)]Man(a1-3)[GlcNAc(b1-4)][Gal(b1-4)GlcNAc(b1-2)[Gal(b1-4)GlcNAc(b1-6)]Man(a1-6)]Man(b1-4)GlcNAc(b1-4)GlcNAc
# Outline: as §1
# [22] = molecular target: Gal(b1-4)GlcNAc(b1-3)Gal(b1-4)GlcNAc
# Outline: as §1
# [23] = molecular target: Gal(b1-4)GlcNAc(b1-6)Gal(b1-4)GlcNAc
# Outline: as §1
binder,measurement,setting,value
FimA-N2 (Actinomyces oris) (protein) MHHHHHHSSGVDLGTENLYFQSNAWIYDVNVYPKNEAIDVDKTIQAQKLNGYGVGSLIKFPVESTAPTLDAKSFYKYFQLKDTLDERLSEVTATDVSLEGTPLQPTDYKVETKQQTVTVTFTAEGLKKIKAAPGKKVSAVFQGKVTKAGNGAITNRAQVISDTLYAEQPPTPETPPTDPENPPTSDEVISRWGDLSIKKVDTHQQGQTKA,glycan array binding signal (z-score),Fuc(a1-2)Gal(b1-4)GlcNAc,0.416
same,glycan array binding signal (z-score),[1],2.43
same,glycan array binding signal (z-score),[2],1.35
same,glycan array binding signal (z-score),[3],3.98
same,glycan array binding signal (z-score),Fuc(a1-2)[Gal(a1-3)]Gal,1.78
same,glycan array binding signal (z-score),[4],-0.75
same,glycan array binding signal (z-score),[5],-0.838
same,glycan array binding signal (z-score),[6],2.61
same,glycan array binding signal (z-score),[7],-0.909
same,glycan array binding signal (z-score),[8],0.482
same,glycan array binding signal (z-score),[9],-0.144
same,glycan array binding signal (z-score),[10],-0.225
same,glycan array binding signal (z-score),Gal(a1-3)Gal(b1-3)GlcNAc,1.02
same,glycan array binding signal (z-score),[11],2.25
same,glycan array binding signal (z-score),[12],0.101
same,glycan array binding signal (z-score),[13],-0.826
same,glycan array binding signal (z-score),[14],-1.06
same,glycan array binding signal (z-score),[15],-1.47
same,glycan array binding signal (z-score),Gal(a1-3)GalNAc,-0.66
same,glycan array binding signal (z-score),[16],2.77
same,glycan array binding signal (z-score),Gal(b1-3)GalNAc(b1-3)Gal,-0.678
same,glycan array binding signal (z-score),[17],2.23
same,glycan array binding signal (z-score),[18],3.71
same,glycan array binding signal (z-score),Gal(b1-3)GlcNAc6S,-0.106
same,glycan array binding signal (z-score),[19],0.004
same,glycan array binding signal (z-score),[20],-0.651
same,glycan array binding signal (z-score),Gal(b1-4)GlcNAc(b1-2)Man,-0.413
same,glycan array binding signal (z-score),[21],-0.356
same,glycan array binding signal (z-score),[22],1.55
same,glycan array binding signal (z-score),[23],-0.5
